Records with an inconclusive call do not appear. Calls of active or inactive are those of the source. Calls come from the whole dose curve; as a rule, active = well fitted inhibition curve with a large enough effect; inconclusive = small, poorly fitted or top-dose-only effect; inactive = flat fitted curve, though single readings scatter.
Legend:
Experiment in all cases: qHTS profiling for inhibitors of Plasmodium falciparum proliferation (AID 504749); note: nearly all actives have a fitted effect of over 60% in size
CP203 = settings: P. falciparum in erythrocytes, SYBR Green DNA, 72 h; series mostly up to 12.8 µM
How it was run: (§1)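 SYBR Green fluorescence (ex 485 nm, em 535 nm) reports parasite DNA after 72 h compound exposure of infected red cells at 0.3% parasitemia, 2.5% hematocrit; signal normalized to 0.29 uM artemisinin and vehicle wells.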

CP211 = settings: P. falciparum in erythrocytes, SYBR Green DNA, 72 h; series mostly up to 12.8 µM
How it was run: as §1

CP215 = settings: P. falciparum in erythrocytes, SYBR Green DNA, 72 h; series mostly up to 28.7 µM
How it was run: as §1

CP217 = settings: P. falciparum in erythrocytes, SYBR Green DNA, 72 h; series mostly up to 12.8 µM
How it was run: as §1

CP237 = settings: P. falciparum in erythrocytes, SYBR Green DNA, 72 h; series mostly up to 12.8 µM
How it was run: as §1

CP238 = settings: P. falciparum in erythrocytes, SYBR Green DNA, 72 h; series mostly up to 12.8 µM
How it was run: as §1

CP247 = settings: P. falciparum in erythrocytes, SYBR Green DNA, 72 h; series mostly up to 12.8 µM
How it was run: as §1

CP250 = settings: P. falciparum in erythrocytes, SYBR Green DNA, 72 h; series mostly up to 12.8 µM
How it was run: as §1

CP252 = settings: P. falciparum in erythrocytes, SYBR Green DNA, 72 h; series mostly up to 12.8 µM
How it was run: as §1

CP256 = settings: P. falciparum in erythrocytes, SYBR Green DNA, 72 h; series mostly up to 12.8 µM
How it was run: as §1

CP260 = settings: P. falciparum in erythrocytes, SYBR Green DNA, 72 h; series mostly up to 12.8 µM
How it was run: as §1

CP262 = settings: P. falciparum in erythrocytes, SYBR Green DNA, 72 h; series mostly up to 12.8 µM
How it was run: as §1

CP265 = settings: P. falciparum in erythrocytes, SYBR Green DNA, 72 h; series mostly up to 12.8 µM
How it was run: as §1

CP266 = settings: P. falciparum in erythrocytes, SYBR Green DNA, 72 h; series mostly up to 28.7 µM
How it was run: as §1

CP268 = settings: P. falciparum in erythrocytes, SYBR Green DNA, 72 h; series mostly up to 12.8 µM
How it was run: as §1

CP269 = settings: P. falciparum in erythrocytes, SYBR Green DNA, 72 h; series mostly up to 12.8 µM
How it was run: as §1

CP286 = settings: P. falciparum in erythrocytes, SYBR Green DNA, 72 h; series mostly up to 12.8 µM
How it was run: as §1

CP291 = settings: P. falciparum in erythrocytes, SYBR Green DNA, 72 h; series mostly up to 12.8 µM
How it was run: as §1

CP297 = settings: P. falciparum in erythrocytes, SYBR Green DNA, 72 h; series mostly up to 12.8 µM
How it was run: as §1

CP305 = settings: P. falciparum in erythrocytes, SYBR Green DNA, 72 h; series mostly up to 12.8 µM
How it was run: as §1

CP315 = settings: P. falciparum in erythrocytes, SYBR Green DNA, 72 h; series mostly up to 12.8 µM
How it was run: as §1

CP325 = settings: P. falciparum in erythrocytes, SYBR Green DNA, 72 h; series mostly up to 12.8 µM
How it was run: as §1

CP329 = settings: P. falciparum in erythrocytes, SYBR Green DNA, 72 h; series mostly up to 12.8 µM
How it was run: as §1

CP335 = settings: P. falciparum in erythrocytes, SYBR Green DNA, 72 h; series mostly up to 12.8 µM
How it was run: as §1

DFO2036 = settings: P. falciparum in erythrocytes, SYBR Green DNA, 72 h; series mostly up to 12.8 µM
How it was run: as §1

DIV14 = settings: P. falciparum in erythrocytes, SYBR Green DNA, 72 h; series mostly up to 12.8 µM
How it was run: as §1

DIV17 = settings: P. falciparum in erythrocytes, SYBR Green DNA, 72 h; series mostly up to 12.8 µM
How it was run: as §1

DIV30 = settings: P. falciparum in erythrocytes, SYBR Green DNA, 72 h; series mostly up to 12.8 µM
How it was run: as §1

Dd2 = settings: P. falciparum in erythrocytes, SYBR Green DNA, 72 h; series mostly up to 12.8 µM
How it was run: as §1

ECU = settings: P. falciparum in erythrocytes, SYBR Green DNA, 72 h; series mostly up to 12.8 µM
How it was run: as §1

Measured: Potency

COc1ccc(C[C@@H]2c3cc(OC)c(OC)cc3CC[N@+]2(C)CCC(=O)OCCCCCOC(=O)CC[N@@+]2(C)CCc3cc(OC)c(OC)cc3[C@H]2Cc2ccc(OC)c(OC)c2)cc1OC
inactive: all assays above

Reference: PubChem BioAssay (NCATS)
